Laboratory results taken from PubChem BioAssay (NCI).
This is part of a sample that, as a whole, favours compounds with a hit. Of some 83,000 tested, about 20% had one in any assay.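 Step 1: grow cells in 96-well plates. Step 2: add test compound at a single concentration. Step 3: incubate 48 h. Step 4: record percent growth.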 A number with no mark means an inactive call. The source made the active and inactive calls. Rule for the calls: active = growth percent below 10; inactive = the rest.

Legend:
Assay in all cases: NCI-60 one-dose screen, 48 h (100 = growth as untreated, 0 = no growth, -100 = all killed)
Details in all cases: 10 µM unless noted
[1] = system: NCI-H23 lung
[2] = system: NCI-H226 lung
[3] = system: NCI-H322M lung
[4] = system: HOP-62 NSCLC
[5] = system: NCI-H460 lung
[6] = system: HOP-92 NSCLC
[7] = system: NCI-H522 lung
[8] = system: A549/ATCC NSCLC
[9] = system: COLO 205 colon
[10] = system: DU-145 prostate
[11] = system: K-562 leukemia
[12] = system: MALME-3M melanoma
[13] = system: MDA-MB-231 breast
[14] = system: RXF 393 renal
[15] = system: SF-268 CNS
[16] = system: SF-295 CNS
[17] = system: SF-539 CNS
[18] = system: UACC-257 melanoma
[19] = system: M14 melanoma
[20] = system: 786-0 renal

SMILES	growth [1]	growth [2] [%]	growth [3]	growth [4] [%]	growth [5]	growth [6]	growth [7]	growth [8] [%]	growth [9]	growth [10]	growth [11]	growth [12]	growth [13]	growth [14]	growth [15]	growth [16]	growth [17]	growth [18]	growth [19]	growth [20]
CCOc1ccc(NC(=S)N2CCC(CCCC3CCN(C(=S)Nc4ccc(OCC)cc4)CC3)CC2)cc1	75.8%	77.1	100%	104	91.5%	59.2%	77.7%	83.3	110%	95.9%	61.5%	80.1%	92.4%	110%	83.1%	84.6%	106%	83.1%	97.9%	–
O=C1C=C(c2ccccc2)C(O)(c2ccccc2)C1 (configuration not stated)	99.1%	101	106%	101	110%	163%	94%	93.4	104%	–	86.6%	108%	92.5%	115%	103%	94.1%	104%	97.7%	95.5%	99.1%
C=CCC(O)C=C (configuration not stated)	101%	103	91.7%	109	107%	109%	108%	99.4	–	111%	91.4%	80.7%	108%	107%	111%	99.6%	104%	93.5%	104%	97.5%
COC1OC(C(O)C(O)CO)C(O)C(O)C1O (configuration not stated)	106%	93.4	98.1%	88.5	106%	101%	111%	97.3	111%	118%	104%	101%	–	98%	103%	100%	97.5%	95.6%	97.4%	–
Nc1ncnc(Nc2ccccc2)n1	101%	104	104%	119	107%	84.5%	99.4%	104	110%	120%	98.8%	124%	115%	118%	112%	113%	108%	108%	106%	–
O=C(N/N=C\c1ccc(Cl)cc1Cl)c1ccncc1	103%	102	106%	112	105%	87.9%	84.8%	91	–	111%	96.7%	99.1%	98.9%	118%	98.7%	103%	105%	104%	100%	90.5%
Cc1c(Cl)cccc1NC(=S)NC(=O)c1ccccc1	85.5%	90.8	97.4%	110	103%	71.8%	59%	75	–	111%	79.7%	89.4%	90.2%	85.5%	109%	85.1%	100%	88.9%	115%	120%
COC1OC(C(COC(C)=O)OC(C)=O)C(OC(C)=O)C(OC(C)=O)C1OC(C)=O (configuration not stated)	112%	99.4	115%	99.3	112%	128%	103%	106	–	115%	119%	–	126%	115%	113%	–	92%	110%	106%	107%
COc1cc(C(=O)O)c(O)c(C(C)(C)C)c1	102%	102	107%	104	105%	88.2%	106%	102	–	106%	101%	102%	103%	117%	105%	102%	102%	97.9%	105%	101%
CN1C(=O)NC(c2ccc(Cl)cc2)(c2ccc(Cl)cc2)C1=O	98.2%	94.1	119%	125	111%	58.4%	108%	115	–	102%	70.1%	108%	99.8%	62%	102%	102%	111%	118%	100%	106%
O=S1(=O)c2ccccc2Oc2ccccc21	104%	100	101%	93.4	99%	90.4%	78.2%	95.4	–	107%	114%	110%	110%	90.7%	107%	91.8%	96.1%	103%	101%	99.9%
CCOC(=O)c1ccc(NC(=O)Nc2nccs2)cc1	19.4%	19.9	41.3%	20.6	-44.2% (active)	-7.86% (active)	-43.5% (active)	10.6	–	-26.3% (active)	-3.89% (active)	39.4%	8.88% (active)	-21.2% (active)	0.081% (active)	9.16% (active)	-50.1% (active)	45.5%	4.57% (active)	-7.93% (active)
C=CCNC(=S)N/C=C(/C(=O)c1ccccc1)c1ccccc1	97.4%	104	111%	96.7	104%	–	109%	103	95.3%	109%	102%	–	107%	111%	98.2%	110%	101%	109%	91.9%	111%
ClCc1cccc2c(CCl)cccc12	61.5%	74.9	-4.83% (active)	54.5	16.7%	–	79.4%	57.7	77.9%	32.6%	79.2%	90.6%	92.3%	61%	64.3%	58.6%	61.6%	70%	25.8%	-74.3% (active)
CCCCCCCCCCCCCCCCCC(=O)NCCNC(=O)CCCCCCCCCCCCCCCCC	95.2%	107	72.4%	89.8	98.8%	–	98.7%	94.5	84.5%	97.5%	57.4%	93.5%	75.3%	109%	89.3%	100%	96.9%	105%	95.6%	91.9%
Cc1cc(C(=O)NN)c(C#N)c(=O)[nH]1	100%	99.1	110%	97	97.2%	–	89.8%	101	94.1%	106%	116%	103%	106%	99.5%	116%	127%	87.7%	95.4%	100%	107%
CN(CCCN(C)CCC1CCCCC1)CCC1CCCCC1	64.1%	66.9	94.6%	57.3	29%	–	69.6%	83.7	-81% (active)	83.8%	-57.5% (active)	-74.7% (active)	-3% (active)	-4.36% (active)	84.2%	27.1%	-57.7% (active)	-66.3% (active)	-100% (active)	53.2%
Nc1ccc(F)c(Cl)c1F	103%	91.3	110%	112	101%	–	108%	113	118%	111%	100%	107%	101%	97.1%	106%	107%	103%	118%	97.2%	101%

SMILES	growth [1]	growth [2] [%]	growth [3]	growth [4] [%]	growth [5]	growth [6]	growth [7]	growth [8] [%]	growth [9]	growth [10]	growth [11]	growth [12]	growth [13]	growth [14]	growth [15]	growth [16]	growth [17]	growth [18]	growth [19]	growth [20]
CCN1CCCC(N2c3ccccc3Sc3ccccc32)C1 (configuration not stated)	103%	113	86%	104	104%	–	94.9%	103	96.6%	94.1%	91.8%	92.1%	76.5%	104%	103%	107%	103%	104%	99.8%	87.7%
S=c1nc(-c2ccccn2)c(-c2ccccn2)n[nH]1	100%	101	103%	110	112%	–	82.7%	105	115%	103%	105%	89.6%	118%	118%	102%	–	111%	107%	98.3%	98.4%
CNc1ccccc1C(N)=O	99%	103	97.3%	95.9	108%	–	98.1%	97.4	115%	107%	108%	97.9%	–	98.1%	100%	95.5%	97.6%	98.4%	96.2%	101%
CCOc1ccc(C(=O)NCC(C)C)cc1	107%	104	101%	95.8	103%	–	97.8%	108	101%	110%	102%	101%	93.2%	108%	102%	99.5%	94.4%	110%	97%	97.6%
C=C(OC(C)=O)c1ccccc1	97.1%	107	113%	85.5	102%	–	88.5%	86.7	109%	113%	83%	108%	103%	113%	102%	105%	108%	83.7%	97.3%	104%
Cc1ccc2[nH]c3ccccc3c2c1	96.9%	103	99.6%	113	99.7%	–	101%	102	109%	104%	89.8%	95.2%	111%	112%	103%	103%	101%	104%	110%	93.9%
Nc1cc2c(cc1Cl)C(=O)c1ccccc1C2=O	0.869% (active)	12.7	30.2%	26.8	0.87% (active)	–	65%	27.2	76.2%	67.7%	72.4%	64.7%	–	72.2%	44.5%	35.4%	-82% (active)	89.8%	85.3%	-19% (active)
COc1ccc(NNS(=O)(=O)O)cc1	98.3%	95	116%	85.1	105%	–	96%	95.3	104%	111%	99.5%	104%	–	95.1%	106%	92.5%	95.1%	–	92.5%	103%
CCN(CC)CCCC(C)NC(=S)N/N=C(\C)c1ccccn1 (configuration not stated)	73.1%	33.2	31.9%	45.4	24.7%	–	47.2%	48.9	28.9%	42.1%	38.7%	33.5%	36.8%	49.4%	43.7%	–	31.2%	57.4%	37.2%	23.4%
CCOC(OCC)C(=O)c1ccccc1	127%	98.9	100%	–	99.7%	41.3%	85.2%	90.2	104%	106%	109%	93.8%	111%	109%	99.2%	113%	88.2%	85.9%	101%	107%
CCOC(=O)CNC(=O)Sc1ccc(C(C)(C)C)cc1	98.1%	87.2	79.6%	122	102%	–	69.6%	109	119%	114%	71.9%	90.7%	105%	118%	107%	102%	94%	111%	102%	102%
Cc1ccc(N)c(S(=O)(=O)O)c1	98.6%	103	93.8%	85.8	104%	–	156%	125	106%	125%	45.1%	129%	109%	108%	115%	116%	98.2%	101%	101%	101%
CCOC(=O)C(COS(C)(=O)=O)(COS(C)(=O)=O)C(=O)OCC	99.5%	105	101%	98.1	109%	–	96%	105	107%	–	101%	122%	109%	112%	99%	111%	112%	105%	104%	108%
COC(=O)c1ccc([N+](=O)[O-])c(C)c1	107%	102	93.2%	98.5	105%	–	107%	107	111%	113%	134%	96.9%	117%	105%	105%	109%	96.2%	101%	94%	103%
CC(=O)NNC(=S)N/C=C/c1c(C)ccc([N+](=O)[O-])c1[N+](=O)[O-]	94.8%	110	111%	103	102%	–	87.8%	102	101%	104%	102%	–	99.3%	105%	96.7%	103%	99.7%	99.6%	89.6%	97.2%
CCNC(=O)Oc1ccc[nH]c1=O	105%	115	102%	102	102%	–	88.4%	91.8	117%	117%	93.4%	103%	109%	116%	118%	106%	98.2%	97.8%	102%	100%
CCOS(=O)(=O)c1ccc([N+](=O)[O-])cc1	101%	101	102%	100	107%	–	94.3%	86.1	–	108%	99.2%	113%	106%	120%	103%	101%	102%	94.5%	105%	107%
